Screens deposited in PubChem BioAssay by National Center for Advancing Translational Sciences (NCATS).
Compounds with a hit are over-represented: about 21% of the library has one in this group of screens.
TDP1 cell noCPT: qHTS for Inhibitors of human tyrosyl-DNA phosphodiesterase 1 (TDP1): qHTS in cells in absence of CPT | DT40 Tdp1-/- hTDP1 cells, no CPT, ATP luminescence, 48 h | Potency, µM (top dose mostly 46.2 µM), for inactives: top-dose activity change, negative = growth inhibition, most hits filed as inhibitors | hit rate 15% among 420,000 | AID 686978, 2013; note: potency is the fitted concentration of half-maximal effect; nearly all actives have a fitted effect of over 55% in size
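No-CPT arm: Tdp1-/-;hTDP1 DT40 cells (400/well) plus compounds, incubated ≥48 hr at 37 °C. Readout CellTiter-Glo luminescence.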
ELG1 DNA repair: inhibitors of ELG1-dependent DNA repair in HEK293T cells | Potency, µM (series often up to 46.1 µM), without a hit: at the highest dose activity change, negative = inhibition, actives largely listed as inhibitors | hit rate 2.3% among 330,000 | HEK293T ELG1-luciferase reporter, luminescence, 16 h; DNA damage induced by 5-fluorouridine; note: potency is the fitted concentration of half-maximal effect; nearly all actives have a fitted effect of over 55% in size
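Reporter activity after DNA damage by 5-fluorouridine is monitored. Compound-treated cells incubate 16 hr at 37 °C, then ONE-Glo is added for 30 min before luminescence reading.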
IL1B secr inh: inflammasome signaling inhibition, IL-1 beta readout; hit rate 4.7% among 360,000; activity change, % at 57.5 µM; THP-1 LPS/ATP IL-1B secretion, AlphaLISA, 16 h; active compounds read low; in the data active = activity change below about -50%; inconclusive = mostly about -30% to -49%
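Secreted IL-1B measured by AlphaLISA bead assay after 16 h compound exposure of THP-1 cells; compounds (final up to 57.5 uM) added 1 h before LPS (250 ng/mL) and ATP (1.25 mM) stimulation; lower signal means less secretion.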
DT40 TDP1 CPT: growth inhibition of DT40 Tdp1-/-;hTDP1 cells with camptothecin (screen for TDP1 inhibitors). chicken DT40 Tdp1-/-;hTDP1 cells + 20 nM CPT, ATP luminescence, 48 h. Potency, µM (titrated, usually from 46.2 µM), for inactives: top-dose activity change, negative = growth inhibition, usual class: inhibitors. hit rate 12% among 420,000. AID 686979; note: potency is the fitted concentration of half-maximal effect; nearly all actives have a fitted effect of over 55% in size
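Chicken DT40 Tdp1-/- cells stably complemented with human TDP1 were seeded at 400 cells/well in medium containing 20 nM camptothecin, exposed to pin-transferred compounds, and grown at 37 °C for at least 48 hr. Viability was read as ATP luminescence.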
Gal4-VP16 FLuc: counter-screen for ROR gamma inhibitors: Gal4-VP16 reporter; AID 2546; hit rate 3.5% among 310,000; Potency, µM (top dose mostly 53.6 µM), for inactives: top-dose activity, negative = inhibition, usual class: inhibitors; Drosophila S2 Gal4-VP16 UAS-luciferase, luminescence, 20 h;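 note: Gal4-VP16 expression switched on by copper sulfate through the metallothionein promoter; potency is the fitted concentration of half-maximal effect; nearly all actives have a fitted effect of over 50% in size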
RORgamma inh: blocks mouse ROR gamma transcriptional activity; Drosophila S2 Gal4-RORgamma UAS-luciferase reporter, 20 h; P51450; hit rate 5.4% among 310,000; Potency, µM (series often up to 53.6 µM), without a hit: at the top dose activity change, negative = inhibition, actives largely listed as inhibitors; note: potency is the fitted concentration of half-maximal effect; nearly all actives have a fitted effect of over 60% in size
Target sequence (P51450 whole entry, looked up, the tested form may be a part): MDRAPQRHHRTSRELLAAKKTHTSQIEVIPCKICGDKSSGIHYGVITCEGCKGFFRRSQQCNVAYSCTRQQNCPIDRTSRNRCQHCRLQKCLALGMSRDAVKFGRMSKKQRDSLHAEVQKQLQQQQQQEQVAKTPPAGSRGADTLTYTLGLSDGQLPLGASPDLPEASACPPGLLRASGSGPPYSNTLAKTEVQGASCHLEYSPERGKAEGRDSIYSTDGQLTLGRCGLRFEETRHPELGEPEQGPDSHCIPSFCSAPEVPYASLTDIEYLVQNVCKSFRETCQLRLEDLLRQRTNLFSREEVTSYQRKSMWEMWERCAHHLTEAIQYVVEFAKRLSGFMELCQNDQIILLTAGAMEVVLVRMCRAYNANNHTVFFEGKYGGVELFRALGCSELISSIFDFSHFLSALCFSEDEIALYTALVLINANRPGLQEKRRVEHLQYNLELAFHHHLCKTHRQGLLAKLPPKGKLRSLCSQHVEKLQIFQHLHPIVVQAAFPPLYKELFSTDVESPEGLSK
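Stably transfected Drosophila Schneider cells are the test system, with ROR gamma fused to Gal4 and luciferase under UAS control; luminescence is read after 20 hr of 700 uM copper sulfate induction at ambient temperature.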
* marks the source's active call; other numbers are inactive results; ? = inconclusive; . = no result shown; [ ] = dose if it differs, or a comment. Unless noted, calls come from the whole dose curve; as a rule, active = well fitted curve in the direction sought with a large enough effect; inconclusive = small, poorly fitted or top-dose-only effect, or another doubt; inactive = no such curve, though single readings can be large; an effect the other way counts as inactive or inconclusive. % is set by controls: 0 for no effect and ±100 for the full control effect.

SMILES	TDP1 cell noCPT	ELG1 DNA repair	IL1B secr inh	DT40 TDP1 CPT	Gal4-VP16 FLuc	RORgamma inh
CC(NC(=O)CNC(=S)N(Cc1cccs1)C1CCCC1)c1ccccc1 (stereo not drawn)	16µM*	-13%	-24	?	?	?
O=C(C[C@@H]1C/C=C\C[C@H](Cc2ccc(F)cc2)C(=O)OCCNC1=O)N[C@H](CO)Cc1ccccc1	16µM*	-9%	19	?	.	.
COc1ccccc1CC(=O)Nc1nc(-c2ccc(F)c(F)c2)cs1	?	15%	?	?	4%	?
COC(=O)C[C@H]1C[C@@H]2c3cc(NC(=O)Nc4ccc(F)cc4)ccc3O[C@@H]2[C@@H](CO)O1	-9%	.	13	-4%	.	.
CCCC(C)(C)C(=O)N1CCC1(C)C(=O)Nc1ccc(OC)c(OC)c1 (stereo not drawn)	?	.	0	-26%	.	.
C/C=C/C(=O)Nc1nnc(C2CCCCC2)s1	6%	3%	-88*	?	-5%	25%
CC(=O)c1ccc(S(=O)(=O)N2CCn3cccc3C2c2ccc(F)c(F)c2)cc1 (stereo not drawn)	21µM*	.	.	?	.	.
Cc1ccc(NC(=O)C2CCCN2S(=O)(=O)c2ccc3nc(-c4ccccc4)[nH]c3c2)cc1C (stereo not drawn)	23µM*	.	.	?	.	.
CC(=O)c1ccc(-c2ccc3c4c(ccc3c2)OC(CNC(=O)C(C)N2CCOCC2)C4)s1 (stereo not drawn)	7.3µM*	.	.	?	.	.
O=C(NC(=S)NC1CCCc2ccccc21)c1ccco1 (stereo not drawn)	?	-19%	-9	16µM*	?	7.1µM*
CCC(C)NCCCCOc1ccc(Br)cc1 (stereo not drawn)	16µM*	3%	-26	?	-2%	-15%
COc1ccc(C(C)=O)cc1CN1C(=O)C(C)ON=C1c1cccc(C(F)(F)F)c1 (stereo not drawn)	16µM*	.	-22	?	.	.
COC(=O)c1cccc(Nc2c3c(nc4ccccc24)CCC3)c1	10µM*	?	-98*	7.3µM*	1%	29%
CCOc1cc(N2CCOCC2)c(OCC)cc1NC(=O)Cn1cnnn1	17%	9%	-4	-13%	.	.
COc1ccc(-c2cc(NC=O)c3ncc(-c4ccc(OC)c(OC)c4)n3c2)cc1	1µM*	.	-11	0.73µM*	.	.
O=C(NNC(=S)NCc1ccc(Cl)cc1)c1ccc(Br)o1	-1%	12%	5	-1%	-3%	10%
FC(F)(F)c1nnc(-c2ccccc2)nc1Sc1ccc(Cl)cc1	6.5µM*	-18%	-98*	5.2µM*	?	6.3µM*
CCc1cccc(C)c1NC(=S)NCc1ccc2c(c1)cc(C)n2C	16µM*	-2%	-24	21µM*	7.9µM*	5.6µM*
COCCNC(=O)c1cc2c(c(-c3cccc(-c4cc5ccccc5o4)c3)n1)[C@@H](CCO)N(S(=O)C(C)(C)C)C2 (stereo partly drawn)	?	.	-19	16µM*	.	.
Cc1ccc(/C=C\c2nccc3c2[nH]c2ccccc23)cc1	?	?	-26	?	3.2µM*	0.63µM*
Cn1c(SCc2nc3ccccc3[nH]2)nnc1-c1cccnc1	-17%	?	10	-19%	-22%	-50%
O=C(OCc1ccc(Cl)c(Cl)c1)c1cccnc1Cl	3%	13%	8	20%	10%	19%
COc1cccc(NC(=O)c2oc3ccc(S(=O)(=O)N4CCC5(CC4)OCCO5)cc3c2C)c1	5.2µM*	.	.	5.8µM*	.	.
COC(=O)NC(c1cccc(C)c1)C(C(C)=O)C(=O)OC (stereo not drawn)	.	.	.	.	-8%[10 µM]	-1%[10 µM]
CCN(CC)CCCNC(=O)c1cn(CC)c2ccc(S(=O)(=O)N(C)C3CCCCC3)cc2c1=O	6%	22%	?	-1%	-5%	3%
SMILES	TDP1 cell noCPT	ELG1 DNA repair	IL1B secr inh	DT40 TDP1 CPT	Gal4-VP16 FLuc	RORgamma inh
COc1ccc(NS(=O)(=O)c2ccc(S(=O)(=O)N3CCCC3)cc2)cc1	21µM*	-20%	5	?	-26%	32%
Cc1cccc(C)c1NC(=O)C1(C)CN(S(C)(=O)=O)CC(=O)N1CCCn1ccnc1 (stereo not drawn)	3%	.	22	-2%	.	.
Cc1cc2c3c(c1)C(C)(c1ccccc1)CC(C)(C)N3C(=O)C21C(C#N)=C(N)OC2=C1C(=O)CC(C)(C)C2 (stereo not drawn)	23µM*	?	?	21µM*	-29%	?
CCc1ccc(C2CC(=O)Nc3cc4c(cc32)OCO4)cc1 (stereo not drawn)	?	.	.	-18%	.	.
CCCOc1ccc(C(=O)Nc2ccc(N3CCOCC3)cc2N2CCOCC2)cc1OCC	21µM*	.	-9	?	.	.
COc1ccc2c(c1)c1c(c(=O)n(CCc3ccccc3)c(=O)n1Cc1ccc(Cl)cc1)n2C	-9%	.	.	1%	.	.
Cc1cccc(NC(=O)NCCN2CCN(c3ccccc3)CC2)c1C	0%	1%	6	-8%	6%	19%
Cc1cc(C)c(OCCCNC2CCCC2)c(Br)c1	7.3µM*	?	-55*	13µM*	-11%	-24%
Cc1ccc(Cn2c(CO)cnc2SCc2ccc(F)cc2)cc1	16µM*	.	.	10µM*	.	.
O=P(COCCCCCOCP(=O)(c1ccccc1)c1ccccc1)(c1ccccc1)c1ccccc1	18µM*	?	?	16µM*	-3%	32%
Cc1sc(Cc2nc(O)cs2)nc1-c1ccccc1	-27%	-7%	65	?	-27%	11µM*
CS(=O)(=O)N1CCC(C(=O)Nc2ccccc2)CC1	0%	13%	9	-8%	-6%	0%
Cc1ccc2nc(NNC(=O)c3ccc(S(=O)(=O)N4CCc5ccccc5C4)cc3)sc2c1	5.2µM*	?	150	2.9µM*	-10%	-1%
CC(C)Nc1ncnc2c1ncn2[C@H]1CN(Cc2cccnc2)C[C@@H](CO)O1	-1%	.	2	7%	.	.
Cc1ccc(NCCC(=O)c2cccs2)cc1Cl	9.2µM*	?	0	7.3µM*	-13%	-12%
CCS(=O)(=O)N1CCN(c2cc3c(cc2[N+](=O)[O-])n(C)c(=O)n3C)CC1	?	-17%	8	2%	6%[10 µM]	1%
CCCCN(C)c1c(C)nc2ccc(C(=O)NCc3ccc4c(c3)OCO4)cn12	23µM*	.	-12	?	.	.
Cc1ccc(C(=O)Nc2cccc(NC(=O)c3cccs3)c2)c(C)c1	16µM*	-18%	1	-67%	22%	73%
O=C(CSc1nc2ccccc2o1)NCC1CCCO1 (stereo not drawn)	6%	2%	2	-8%	.	.
COc1ccc(OC)c(S(=O)(=O)N2CCCCCC2)c1	6%	0%	-13	8%	-3%	4%[10 µM]
